From PubChem BioAssay
Shiga toxin inh – Shiga toxin inhibition. Vero cells, Shiga toxin protein synthesis inhibition reporter. inhibition, % at 38.7 µM. 9.2% of 290,000 active. AID 2315; in the data active = inhibition mostly above about 28%, no sharp cut-off; inactive = mostly below about 43%
Cycloheximide cs – counter-screen for Shiga toxin inhibitors: cycloheximide protein synthesis inhibition; cell reporter, cycloheximide protein synthesis inhibition counterscreen; max response, %; 12% of 300,000 active; AID 2314; in the data active = max response mostly above about 13%, no sharp cut-off; inactive = mostly below about 14%; note: read at 38.3 µM for the half of the compounds with a filed dose
AMA1 RON2 block – disrupts binding of P. falciparum AMA1 to RON2; AID 720542; AlphaScreen AMA1-biotinylated RON2 peptide binding; Potency, µM (titrated, usually from 58.2 µM), most hits filed as inhibitors; 0.2% of 360,000 active; active = well fitted inhibition curve with a large enough effect; inconclusive = small, poorly fitted or top-dose-only effect; inactive = no such curve, though single readings can be large or run the other way; note: nearly all actives have a fitted effect of over 45% in size
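AMA1 (3D7) with his tag at 25 nM final met compounds first, then biotinylated RON2 peptide at 25 nM; detection used donor plus acceptor beads, 10 µg/mL apiece, read by AlphaScreen after 30 min at room temperature.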
Marburg entry inh – inhibitors of Marburg virus binding or cell entry; Marburg virus pseudotyped entry inhibition, cell reporter; Potency, µM (doses to about 37.8 µM), most hits filed as inhibitors; 1.8% of 300,000 active; calls by dose curve; tested in HEK293 cells
LASV entry inh – blocks Lassa virus binding to or entry into cells; Potency, µM (titrated, usually from 37.9 µM), hits mostly inhibitors; 1.2% of 300,000 active; AID 540256; Lassa virus pseudotype entry inhibition, cell reporter; calls by dose curve; tested in HEK293 cells; note: nearly all actives have a fitted effect of over 50% in size
Numbers stand for hits; n = inactive; u = inconclusive; x = no result given; + = active, no number. Only a selection was taken, and hits are over-represented in it overall.

SMILES | Shiga toxin inh | Cycloheximide cs | AMA1 RON2 block | Marburg entry inh | LASV entry inh
Cc1ccc2nc(-c3cccc(Br)c3)cc(C(=O)NC3=NCCS3)c2c1 | 75.9 | n | n | n | n
COc1cc2c(cc1OC)C(C)N(C(=O)C1=NN(c3cccc(C)c3)C(=O)CC1)CC2 (centres undefined) | n | n | n | n | n
CC1=Nc2ccccc2N=C(NC(=O)/C=C/C(=O)O)C1c1ccccc1 (centres undefined) | 77 | 40 | n | u | u
C(=N\Nc1nncc2ccccc12)/c1ccccn1 | 57 | 33 | n | u | 1.1µM
CCOC(=O)N1CCc2cc(OC)c(OC)c3c2c1cc1cc(OC)c(OC)cc13 | x | x | n | 7.94µM | u
O=C1C2C3C=CC(CC3)C2S(=O)(=O)C2C3C=CC(CC3)C12 (centres undefined) | x | x | n | x | x
CC1CCCCN1CC(O)COCc1ccccc1 (centres undefined) | n | n | n | n | n
COc1ccc(N2CCN(C(=O)c3ccc(NC(=O)C4=CSCCO4)cc3)CC2)cc1 | n | n | n | x | x
CC(C)c1ccc(NCCC(=O)c2cccs2)cc1 | 140 | 60 | n | u | n
O=C1c2ccccc2S(=O)(=O)N1CC(O)COc1ccc(Br)cc1 (centres undefined) | n | 28.1 | n | u | n
Cc1ccc(C)c2c(N)c3c(nc12)CCCCC3 (tested in a mixture with another compound) | n | n | n | n | n
CCc1ccc(N2C(=O)C3C4C=CC(CC4)C3C2=O)cc1 (centres undefined) | 48.2 | n | n | x | x
CC(=O)Nc1ncc(Cc2cccc(Cl)c2Cl)s1 | n | n | n | n | n
Cc1c(Cl)cnc(NC(=O)CSc2nnc3ccccn23)c1Cl | 84 | 22 | n | n | u
CCS(=O)(=O)N1N=C(c2cccs2)CC1c1cc2cc(C)ccc2nc1Cl (centres undefined) | n | 31.5 | n | x | x
CCCNC(=O)c1cc2c(c(-c3cccc(-c4ccccc4F)c3)n1)[C@@H](CCO)N(C(=O)CC1CC1)C2 | x | x | n | x | x
COc1ccc(C(=O)NCCN(C)C)c2nc3ccccc3cc12 | x | x | n | 1.26µM | u
CCCn1c(SCC(=O)c2ccc3c(c2)OCCO3)nnc1-c1ccco1 | n | n | n | n | u
COc1cccc(N2CC(NC(=O)c3ccc(S(=O)(=O)N4CCCC4)cc3)CC2=O)c1 (centres undefined) | x | x | x | x | n
CCOc1c(Br)cc(/C=N\NC(=O)c2ccccc2)cc1OC | + | 32 | n | u | n
COCCCNC(=S)N1CCN(c2nc(-c3ccc(F)cc3)cs2)CC1 | x | n | n | x | x
CN(C)CCCNC(=O)c1ccc(-c2cc3nc(NCc4cccnc4)n(C)c(=O)c3s2)cc1 | x | x | n | x | x
CCOC(=O)c1ccccc1NC1c2ccccc2C(=O)N1c1ccc(C)cn1 (centres undefined) | n | 21 | n | n | n
CCOc1ccc(C(=O)NCC2OCCc3ccccc32)cc1 (centres undefined) | + | 25 | n | n | n
CC=COC(=O)N[C@@H](c1ccccc1)[C@]1(C(C)=O)CCOC1=O | x | x | x | n | x
SMILES | Shiga toxin inh | Cycloheximide cs | AMA1 RON2 block | Marburg entry inh | LASV entry inh
COc1ccc(NC(=O)C(c2cc3c(cc2[N+](=O)[O-])OCO3)N(C)c2ccccc2)cc1 (centres undefined) | n | 19.3 | n | n | u
COc1cc(=O)[nH]c(SCC(=O)Nc2nc3c(s2)CCCC3)n1 | n | n | n | n | n
Cc1ccc(S(=O)(=O)N(C)CCCC(=O)Nc2ccc(C)cc2C)cc1 | n | n | n | n | n
COc1ccc(-c2nn3ncccc3c2-c2ccnc(Nc3cccc(C(F)(F)F)c3)n2)cc1 | x | x | x | x | 25µM
COc1ccc2nc(SC(C)C(=O)NC3CCCC3)[nH]c2c1 (centres undefined) | x | x | n | n | u
CCCN1CCC(=O)N(C(CSc2ccc(Br)cc2)Cc2ccccc2)CC1 (centres undefined) | n | n | x | x | x
CN(C)CCNC(=O)c1cccc2nc3c(ccc4ccccc43)nc12 | x | x | n | u | u
Nc1nnc2c(n1)[nH]c1ccccc12 | x | x | x | n | n
Cc1ccc(NC(=O)CCC(=O)c2cccs2)cc1 | n | 16 | n | n | n
Cc1cc(=O)oc2cc(NC(=O)c3ccccc3OC(F)F)ccc12 | 115.0 | 30.0 | n | n | n
O=C(N/N=C/c1ccccn1)c1cc(Br)ccc1O | 48 | 32 | n | n | u
C=CCSc1nnc(-c2ccccc2N=Cc2c(C)[nH]n(-c3ccccc3)c2=O)c(=O)[nH]1 | n | 23.3 | n | u | n
Cc1cc(C)c2cc(C(=O)N3CCN(c4ncccc4C(F)(F)F)CC3)[nH]c2c1 | n | n | n | u | n
Cc1ccc(NC(=O)c2ccc(S(=O)(=O)N3CCOCC3)cc2)cc1 | n | 29 | n | n | u
